# Experimental data reported in PubChem BioAssay (NCI).
# About 83,000 compounds went through this panel and 20% of them were active in at least one assay; those are over-represented in the sample as a whole.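 The endpoint reported here, percent growth, reads 100 for growth as untreated, 0 for no net growth and -100 for all cells dead.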 Values without a mark were called inactive. Calls of active or inactive are those of the source. The calls were made as follows: active = growth percent below 10; inactive = the rest.
# System: HOP-62 NSCLC
# Test: NCI-60 one-dose screen, 48 h (100 = growth as untreated, 0 = no growth, -100 = all killed)
# Details: 10 µM unless noted
row,SMILES,growth
1,CCN1C(=O)N(CC)C2C1NN=c1s/c(=C\c3cnc(C)n3C)c(=O)n12 (centres undefined),34.4%
2,CCOC(=O)c1c(C)nc2ccccc2c1/C=C/c1ccccc1,93.8%
3,CN1CCN(C(=S)SCCCCOc2cc(=O)oc3ccccc23)CC1,79.6%
4,Nc1nc(N)c2c(n1)NC(c1cccc(Nc3ccnc4cc(C(F)(F)F)ccc34)c1)CC(c1ccc(Br)cc1)=N2 (centres undefined),58.2%
5,O=C(Nc1ccc(Cl)cc1)Oc1c(Cl)c(Cl)c(Cl)c(Cl)c1Cl,85.6%
6,CC(=O)/C(=C/c1ccc([N+](=O)[O-])cc1)C(=O)c1ccccc1,79.8%
7,Cc1cccc(N2CCC(=O)NC2=S)c1,110%
8,Cc1ccc(S(=O)(=O)OCCCOS(=O)(=O)c2ccc(C)cc2)cc1,113%
9,CCOC(=O)c1c(C)nc2c(c1N)CC(=O)N2Cc1ccc(OC)cc1,-7.19% (active)

# System: NCI-H460 lung
# Test: as above
# Details: 10 µM unless noted
row,SMILES,growth
1,CCNC(=O)Oc1ccc(/C(=C(/C)Cc2ccc(OC)cc2)c2ccc(OCCN3CCCCC3)cc2)cc1,35.7%
2,COC(=O)C(Cc1ccccc1)NC(=O)c1ccc(NC(=O)c2[nH]c(C)c(Cl)c2Cl)c(OC(C)C)c1 (centres undefined),6.05% (active)
3,Cc1ccc(S(=O)(=O)Oc2ccc3sc4cccc(NCCN(C)C)c4c(=O)c3c2)cc1,-92.7% (active)
4,O=C(Nc1ncccc1OCc1ccccc1)NC1CCCCCC1,93.5%
5,CCNc1nc(O)c(/C=C2\C=Nc3ncccc32)s1,2.41% (active)
6,Ic1ccccc1I,104%
7,CC1=C2[C@@H](CC1)[C@]1(C)O[C@@](C3CCCCC3)(C[C@H]1OC(=O)CO)[C@H]2OC(=O)/C=C/c1ccccc1,75.8%
8,Cc1ccc(-c2csc(NC(=O)c3ccccc3CN3C(=O)c4ccccc4C3=O)n2)cc1,109%
9,Oc1c(CN2CCCC2)cc(CSCc2ccccc2)c2cccnc12,2.01% (active)
10,Cc1ccc(-c2nc(SCc3nc4cc(Cl)c(Cl)cc4[nH]3)[nH]c(=O)c2C#N)cc1,112%
11,CC/C=C\CCC/C=C1/C(=O)C=C[C@@H]1C/C=C\CCCC(=O)OC,52.4%
12,C=C1C(=O)O[C@H]2[C@H]1CC/C(Cn1cc(CCC)nn1)=C\CC[C@@]1(C)O[C@@H]21,61.4%
13,CN(C)CCCC1(c2ccc(F)cc2)OCc2cc(-c3ccc4cc[nH]c4c3)ccc21 (centres undefined),-10.5% (active)
14,COc1ccc(CCN(CC(=O)N(CC(N)=O)C2CCC[C@@H]2OCc2ccccc2)C(=O)CN(C(=O)CN(CCc2ccc(Cl)cc2)C(=O)CN(C(=O)CN(C)Cc2ccccc2F)[C@H](C)C2CCCCC2)[C@H](C)C2CCCCC2)cc1OC (some centres undefined),28.3%
15,COc1ccc(C(=O)Cn2c(C(=O)c3ccc(Cl)cc3)nc3ccccc32)cc1,86.9%
16,O=C1/C(=C/c2ccccc2F)CN(C(=O)C(Cl)Cl)C/C1=C\c1ccccc1F,-74.2% (active)
17,CCOC(=O)C1=C(C)C(Cl)=N/C1=C\c1[nH]c(Cl)c(C)c1C(=O)OCC,108%
18,COc1ccc(/C=C/C(c2cc(OC)c(OC)c(OC)c2)n2cncn2)cc1 (centres undefined),22.1%
19,CCN1C(=O)N(CC)C2C1NC(=S)N2/N=C/c1ccc(C(F)(F)F)cc1 (centres undefined),75.6%
20,C[C@H](CCCC(=O)NCC#CCN1CCN(C)CC1)[C@H]1CC[C@H]2[C@@H]3CC[C@@H]4CC(=O)CC[C@]4(C)[C@H]3CC[C@]12C,96%

row,SMILES,growth
1,Fc1cccc(-c2ccc3c(c2)C2(CCNCC2)CN3)c1,106%
2,CCN1C(=O)N(CC)C2Nn3c(s/c(=C\c4ccccc4Br)c3=O)=NC21 (centres undefined),4.16% (active)
3,O=C(NCc1cccc(CNC(=O)Nc2nc3ccccc3[nH]2)c1)Nc1nc2ccccc2[nH]1,-52.9% (active)
4,O=C1Nc2ccccc2/C1=C\c1c[nH]c2ccc(Br)cc12,80.8%
5,COc1cc(C2C(C(=O)OCc3ccccc3)=C(C)NC(C)=C2C(=O)OCc2ccccc2)cc(OC)c1OC,25.6%
6,CCn1cc(CNc2ccc(C(=O)Nc3cc4cc(OC)c(OC)cc4c(C)n3)cc2)cn1,86.7%
7,COc1cc(/C=C/C(=O)/C=C(O)/C=C/c2ccc(OC(=O)C34CC5CC(CC(C5)C3)C4)c(OC)c2)ccc1OC(=O)C12CC3CC(CC(C3)C1)C2,108%
8,COc1ccc(C2=CN3CC=CC3CC2=O)cc1 (centres undefined),106%
9,C=C(C)[C@@H]1CCC[C@]2(C(=O)O)CC[C@]3(C)[C@@H](CC[C@@H]4[C@@]5(C)C/C(=C/c6ccncc6)C(=O)C(C)(C)[C@@H]5CC[C@]43C)[C@@H]12,5.65% (active)
10,FC(F)(F)c1ccc(Cn2cc(CSc3nc4ccccc4s3)nn2)cc1,102%
11,CCCn1nc(C(=O)N(C)Cc2ccccc2)c2c1CCC(N1CCc3ccccc31)C2 (centres undefined),112%
12,CCN1C(=O)N(CC)C2C1NN=c1s/c(=C\c3cnc(C)n3C)c(=O)n12 (centres undefined),4.44% (active)
13,CCOC(=O)c1c(C)nc2ccccc2c1/C=C/c1ccccc1,86.9%
14,CN1CCN(C(=S)SCCCCOc2cc(=O)oc3ccccc23)CC1,93.5%
15,Nc1nc(N)c2c(n1)NC(c1cccc(Nc3ccnc4cc(C(F)(F)F)ccc34)c1)CC(c1ccc(Br)cc1)=N2 (centres undefined),29.9%
16,O=C(Nc1ccc(Cl)cc1)Oc1c(Cl)c(Cl)c(Cl)c(Cl)c1Cl,101%
17,CC(=O)/C(=C/c1ccc([N+](=O)[O-])cc1)C(=O)c1ccccc1,107%
18,Cc1cccc(N2CCC(=O)NC2=S)c1,104%
19,Cc1ccc(S(=O)(=O)OCCCOS(=O)(=O)c2ccc(C)cc2)cc1,96.5%
20,CCOC(=O)c1c(C)nc2c(c1N)CC(=O)N2Cc1ccc(OC)cc1,5.12% (active)
